Rows were chosen to be rich in hits. Some 0.24% of all compounds tested hit in one or more screens of this group.
Bcl-B Bim block: inhibitors of Bim-Bcl-B interaction, human; 190,000 compounds, 0.073% hits; inhibition, % at 10 µM; bead-based flow cytometry, Bim peptide-Bcl-B binding;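 note: 0% = tracer peptide without compound and 100% = reference inhibitor peptide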
Bim-Bcl-2: disrupts Bim peptide binding to human Bcl-2; P10415; Bead-based flow cytometry, Bim peptide-Bcl-2 binding; inhibition, % at 10 µM; 190,000 compounds, 0.06% hits; in the data active = inhibition above about 40%;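 note: 0% = no compound wells with probe peptide and 100% = reference peptide inhibitor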
Bim-Bcl-XL: inhibitors of Bim-Bcl-XL interaction, human; Bim peptide-Bcl-XL binding, bead flow cytometry, fluorescence; 190,000 compounds, 0.04% hits; AID 1007; inhibition, % at 10 µM
PKD1 inh: blocks activity of human protein kinase D1 | PKD1 kinase fluorescence polarization assay | inhibition, % (concentration not given with the values) | 200,000 compounds, 0.056% hits; in the data active = inhibition above about 50%
Bim-Bfl-1: disrupts Bim binding to human Bfl-1; Q16548; Bead-based flow cytometry, Bim-Bfl-1 binding inhibition; inhibition, % at 10 µM; 190,000 compounds, 0.12% hits; AID 1008;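 note: 0% = wells without compound plus tracer and 100% = blocker peptide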
Bcl-W Bim block: disrupts Bim peptide binding to human Bcl-W; 190,000 compounds, 0.02% hits; inhibition, % at 10 µM; bead-based flow cytometry;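 note: 0% = bound tracer without compound and 100% = peptide blocker; higher means less fluorescent Bim peptide bound to Bcl-W beads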
Target sequence (Q92843 whole entry, looked up): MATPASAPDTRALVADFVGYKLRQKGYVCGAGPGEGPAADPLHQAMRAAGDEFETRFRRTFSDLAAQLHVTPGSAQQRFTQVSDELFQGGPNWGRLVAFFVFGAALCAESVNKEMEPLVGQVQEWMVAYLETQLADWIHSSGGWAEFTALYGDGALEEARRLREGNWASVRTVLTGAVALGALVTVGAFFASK
Bim-BclXL dose: confirmation of regulators of human Bim-Bcl-XL interaction; bead-based flow cytometry, Bim-Bcl-XL binding; shares compounds with Bim-Bfl-1; 40 tested, under 10 active; AID 2084; inhibition of binding at 100 µM; call rule not given here
* marks the source's active call; other numbers are inactive results. Cut-off read from the data, not from the text of the source, unless noted: active = inhibition above about 40%.

What do the screens show for `Cc1ccc2c(c1)C1CN(C)CCC1N2C(=O)Nc1cccc(Cl)c1` (stereo not given)?
Bim-Bcl-2: 85*; Bim-Bcl-XL: 19; PKD1 inh: -1; Bcl-W Bim block: 16

What do the screens show for `CCC(C)C12CN3CCN(CC(C)(C3)C1=O)C2` (stereo not given)?
Bcl-B Bim block: -5; Bim-Bcl-2: -5; Bim-Bcl-XL: -5; PKD1 inh: 1; Bim-Bfl-1: -9; Bcl-W Bim block: 1

Results for CN1CC(C(=O)c2ccc(F)cc2)C(c2c(F)cccc2Cl)C1 (stereo not given) ?
Bcl-B Bim block: 0; Bim-Bcl-2: 0; Bim-Bcl-XL: 7; PKD1 inh: 7; Bim-Bfl-1: 5; Bcl-W Bim block: 5

Results for COC(=O)C1C2c3ccccc3OC1(C)N=c1s/c(=C/c3cnn(C)c3C)c(=O)n12 (stereo not given) ?
Bcl-B Bim block: 73*; Bim-Bcl-2: 27; Bim-Bcl-XL: 18; PKD1 inh: -8; Bim-Bfl-1: 11; Bcl-W Bim block: 19

What do the screens show for `CCN(CC)P(c1n(C)cc[n+]1C)N(CC)CC`?
Bcl-B Bim block: -4; Bim-Bcl-2: 0; Bim-Bcl-XL: -2; PKD1 inh: -2; Bim-Bfl-1: -1; Bcl-W Bim block: 0

What do the screens show for `c1ccc(P(c2ccccn2)c2ccccn2)cc1`?
Bcl-B Bim block: -3; Bim-Bcl-2: 2; Bim-Bcl-XL: 1; PKD1 inh: -2; Bim-Bfl-1: -1; Bcl-W Bim block: -1

What do the screens show for `O=C1NC(=O)C2(Cc3c(nc4ccccn4c3=O)N3CCCCCC32)C(=O)N1Cc1ccccc1` (stereo not given)?
Bcl-B Bim block: 59*; Bim-Bcl-2: 4; Bim-Bcl-XL: -4; PKD1 inh: -8; Bim-Bfl-1: -1; Bcl-W Bim block: 0; Bim-BclXL dose: 3.8

Results for COc1ccc(C2CN(C)CC2C(=O)c2ccc(F)cc2)cc1Cl (stereo not given) ?
Bcl-B Bim block: 77*; Bim-Bcl-2: 81*; Bim-Bcl-XL: 4; PKD1 inh: -10; Bim-Bfl-1: 59*; Bcl-W Bim block: 2

How did Cc1ccc2c(c1)C1CN(C)CCC1N2C(=S)Nc1cccnc1 (stereo not given) do in these assays?
Bcl-B Bim block: -7; Bim-Bcl-2: -3; Bim-Bcl-XL: -2; PKD1 inh: -5; Bim-Bfl-1: -4; Bcl-W Bim block: -1

What do the screens show for `Cc1ccc(-c2nc(N3CCOCC3)s[n+]2-c2ccccc2)cc1`?
Bcl-B Bim block: -42; Bim-Bcl-2: 13; Bim-Bcl-XL: 11; PKD1 inh: 3; Bim-Bfl-1: 53*; Bcl-W Bim block: 4
